Test results from PubChem BioAssay (Tox21).
Results filed as inconclusive are left out. The source made the active and inactive calls. Calls come from the whole dose curve; as a rule, active = well fitted curve in the direction sought with a large enough effect in the repeat runs; inconclusive = weak or mixed curves; inactive = no such curve, though single readings can be large; an effect the other way counts as inactive or inconclusive.

Legend:
[1] = Caspase-3/7 induction in HepG2 cells by small molecules, qHTS assay (AID 1346978); note: nearly all actives have a fitted effect of over 15% in size
Outline: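 Caspase-3/7 induction was measured by Caspase-Glo 3/7 luminescence (30 min, room temperature) after a 17 hr compound exposure of wild-type HepG2 cells seeded at 2,000 per well and pre-incubated 5 hr.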

[2] = Caspase-3/7 induction in CHO-K1 cells by small molecules, qHTS cell viability counter screen (AID 1346979); note: nearly all actives have a fitted effect of over 35% in size; note: potency is the fitted concentration of half-maximal effect
Outline: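 Wild-type CHO-K1 cells were seeded at 1,500 per well, rested 5hr at 37 C, then exposed to compounds in DMSO. After 16hr, CellTiter-Fluor reagent was added and fluorescence read 1hr later as the viability measure.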

[3] = Caspase-3/7 induction in CHO-K1 cells by small molecules, qHTS assay (AID 1346980); note: nearly all actives have a fitted effect of over 15% in size
Outline: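 Luminescent Caspase-Glo 3/7 read (30min, room temperature) quantified apoptosis induction. Cells were wild-type CHO-K1, treated with compound for 17hr at 37 C and 5% CO2.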

[4] = Caspase-3/7 induction in HepG2 cells by small molecules, qHTS cell viability counter screen (AID 1346981); note: nearly all actives have a fitted effect of over 30% in size; note: potency is the fitted concentration of half-maximal effect; for activity change, negative = cytotoxicity: series mostly up to about 92 µM
Outline: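 Wild-type HepG2 cells, 2,000/well, settled 5 hr at 37 C, 5% CO2 before compound addition. Viability read by CellTiter-Fluor fluorescence, reagent added after 16 hr compound exposure, then 1 hr at 37C, in the same wells as the caspase read.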

[5] = biological target: Nuclear receptor subfamily 1 group I member 2 (Homo sapiens) (UniProt O75469); experiment: Human pregnane X receptor (PXR) small molecule agonists, qHTS assay (AID 1346982); note: nearly all actives have a fitted effect of over 35% in size; note: potency is the fitted concentration of half-maximal effect
Outline: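 PXR-Luc HepG2 reporter cells (CYP3A4-driven luciferase) in 5% charcoal-stripped FBS medium, plated 5 h before compound addition, then treated 24 h at 37C. Luciferase read by ONE-Glo luminescence after 30 min at room temperature.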

[6] = biological target: Nuclear receptor subfamily 1 group I member 2 (Rattus norvegicus) (UniProt Q9R1A7); experiment: Rat pregnane X receptor (rPXR) activation by small molecules, qHTS assay (AID 1346983); details: rPXR luciferase reporter cells, One-Glo luminescence, 24 h; max activation: active compounds read high; note: nearly all actives have a fitted effect of over 20% in size
Outline: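 Luminescent readout (One-Glo luciferase, 30 min room temperature) followed 24 hr compound treatment at 37 C of rPXR cells plated 2,000 per well and preincubated 5hr; qHTS format with compounds delivered in DMSO.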

[7] = biological target: Nuclear receptor subfamily 1 group I member 2 (Homo sapiens) (UniProt O75469); experiment: CYP3A4 induction through human pregnane X receptor (PXR) by small molecules, qHTS assay (AID 1346984); note: nearly all actives have a fitted effect of over 40% in size
Outline: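 DPX-2 HepG2 cells carrying a PXR response element and CYP3A4-promoter luciferase construct, treated with compounds 24 hr at 37C. Then P450-Glo CYP3A4 Luciferin-IPA substrate (3uM final) for 3 hr at 37C, One-Glo added, luminescence read.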

[8] = biological target: Nuclear receptor subfamily 1 group I member 2 (Homo sapiens) (UniProt O75469); experiment: Human pregnane X receptor (PXR) activation by small molecules, qHTS assay (AID 1346985); note: nearly all actives have a fitted effect of over 40% in size
Outline: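 DPX-2 cells (HepG2 co-transfected with a PXR response element and a CYP3A4-promoter luciferase construct) were seeded at 2,000 per well, rested 5 hr at 37C, then exposed to DMSO-dissolved compounds for 24 hr. Activation was read as luciferase luminescence.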

[9] = biological target: Cytochrome P450 2D6 (Homo sapiens) (UniProt P10635); experiment: Cytochrome P450 Family 2 Subfamily D Member 6 (CYP2D6) small molecule antagonists: luciferase reporter qHTS assay (AID 1671196); note: nearly all actives have a fitted effect of over 50% in size; note: potency is the fitted concentration of half-maximal effect; for activity change, negative = inhibition: series mostly up to about 120 µM
Outline: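 Cell-free P450-Glo system: CYP2D6 with proluciferin substrate was pre-incubated with compound for 10 min, then reacted with NADPH regeneration for 1 h at room temperature. Luciferin product was detected after 20 min, and data were reported as relative luminescence units.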

[10] = biological target: Cytochrome P450 2C19 (Homo sapiens) (UniProt P33261); experiment: Cytochrome P450 Family 2 Subfamily C Member 19 (CYP2C19) small molecule antagonists: luciferase reporter qHTS assay (AID 1671197); note: nearly all actives have a fitted effect of over 65% in size; note: potency is the fitted concentration of half-maximal effect; for activity change, negative = inhibition: series mostly up to about 120 µM
Outline: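 Quantitative high-throughput screen of the Tox21 library using CYP2C19 with proluciferin substrate. Reaction: NADPH regeneration, 37C, 1 h, after 10 min compound preincubation at room temperature. Readout: luminescence.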

[11] = biological target: Cytochrome P450 2C9 (Homo sapiens) (UniProt P11712); experiment: Cytochrome P450 Family 2 Subfamily C Member 9 (CYP2C9) small molecule antagonists: luciferase reporter qHTS assay (AID 1671198); note: nearly all actives have a fitted effect of over 50% in size; note: potency is the fitted concentration of half-maximal effect; for activity change, negative = inhibition: series mostly up to about 120 µM
Outline: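 Enzyme-substrate mix preincubated with compound 10 min at room temperature; reaction started with NADPH regeneration solution, 1 h 37C. Luminescent luciferin product read after 20 min detection reagent.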

[12] = biological target: Cytochrome P450 1A2 (Homo sapiens) (UniProt P05177); experiment: Cytochrome P450 Family 1 Subfamily A Member 2 (CYP1A2) small molecule antagonists: luciferase reporter qHTS assay (AID 1671199); note: nearly all actives have a fitted effect of over 50% in size; note: potency is the fitted concentration of half-maximal effect; for activity change, negative = inhibition: series mostly up to about 120 µM
Outline: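 P450-Glo CYP1A2 enzyme–proluciferin substrate mix with compound 10 min at room temperature, then NADPH regeneration 1 h at room temperature. Luciferin detection reagent added, luminescence read after 20 min; furafylline positive control.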

[13] = biological target: Voltage-gated inwardly rectifying potassium channel KCNH2 (Homo sapiens) (UniProt Q12809); experiment: Human Ether-a-go-go-Related Gene (hERG) channel small molecule antagonists: fluorescence cell-based qHTS assay (AID 1671200); note: nearly all actives have a fitted effect of over 50% in size; note: potency is the fitted concentration of half-maximal effect;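 for activity change, negative = inhibition: hERG-expressing U2OS cells given a thallium stimulus after FluxOR II dye loading; series mostly up to about 77 µM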
Outline: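 U2OS cells expressing the channel were plated at 1000 cells/well, incubated overnight at 37 C, then loaded with FluxOR II thallium-sensitive dye for 1 h at room temperature in the dark, with a further 10 min at room temperature before stimulation.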

[14] = biological target: Cytochrome P450 3A4 (Homo sapiens) (UniProt P08684); experiment: Cytochrome P450 Family 3 Subfamily A Member 4 (CYP3A4) small molecule antagonists: luciferase reporter qHTS assay (AID 1671201); note: nearly all actives have a fitted effect of over 50% in size; note: potency is the fitted concentration of half-maximal effect; for activity change, negative = inhibition: series mostly up to about 120 µM
Outline: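 P450-Glo CYP3A4 system with proluciferin substrate; compounds preincubated 10 min RT with enzyme-substrate mix, then NADPH regeneration added for 1 h RT. Detection reagent 20 min, luminescence read as relative luminescence units.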

[15] = Human pregnane X receptor (PXR) small molecule agonists, qHTS cell viability counter screen (AID 1346977); note: nearly all actives have a fitted effect of over 50% in size; note: potency is the fitted concentration of half-maximal effect
Outline: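 PXR-Luc HepG2 cells in medium with 5% charcoal-stripped FBS were pre-incubated 5hr, then exposed to compounds for 24hr at 37C. Viability was read in the same wells by CellTiter-Fluor fluorescence, reagent added after 23hr with a 1hr incubation.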
% is set by controls: 0 for no effect and ±100 for the full control effect.

Chain of Cytochrome P450 2C19 (Homo sapiens) (P33261 whole entry, looked up): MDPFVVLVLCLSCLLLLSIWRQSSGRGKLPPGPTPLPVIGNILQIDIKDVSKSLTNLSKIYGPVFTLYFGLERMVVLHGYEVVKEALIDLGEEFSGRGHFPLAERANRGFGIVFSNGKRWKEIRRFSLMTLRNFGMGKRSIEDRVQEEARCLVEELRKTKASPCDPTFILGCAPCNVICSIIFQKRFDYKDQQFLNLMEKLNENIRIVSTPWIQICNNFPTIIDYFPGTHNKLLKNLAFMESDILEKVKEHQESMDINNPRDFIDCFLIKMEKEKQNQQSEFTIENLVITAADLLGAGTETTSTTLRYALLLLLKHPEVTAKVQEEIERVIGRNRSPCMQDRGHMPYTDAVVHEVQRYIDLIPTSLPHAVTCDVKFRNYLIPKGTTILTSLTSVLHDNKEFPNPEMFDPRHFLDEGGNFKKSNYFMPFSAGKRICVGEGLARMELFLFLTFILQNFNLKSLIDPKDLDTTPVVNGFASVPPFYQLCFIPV
Chain of Cytochrome P450 2C9 (Homo sapiens) (P11712 whole entry, looked up): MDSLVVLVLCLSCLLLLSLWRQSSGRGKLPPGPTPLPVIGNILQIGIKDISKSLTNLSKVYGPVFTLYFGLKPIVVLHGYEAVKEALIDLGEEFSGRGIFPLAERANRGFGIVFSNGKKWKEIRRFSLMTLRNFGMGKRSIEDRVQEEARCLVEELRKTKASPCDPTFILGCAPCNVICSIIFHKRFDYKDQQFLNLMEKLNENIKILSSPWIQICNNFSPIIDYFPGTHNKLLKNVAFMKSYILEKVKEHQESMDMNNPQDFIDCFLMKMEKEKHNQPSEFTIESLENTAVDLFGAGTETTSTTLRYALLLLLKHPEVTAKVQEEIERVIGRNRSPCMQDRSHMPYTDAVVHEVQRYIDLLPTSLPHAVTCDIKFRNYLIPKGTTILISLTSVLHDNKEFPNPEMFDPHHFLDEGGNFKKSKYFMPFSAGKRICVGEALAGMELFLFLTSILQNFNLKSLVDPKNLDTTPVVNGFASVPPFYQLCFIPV
Chain of Voltage-gated inwardly rectifying potassium channel KCNH2 (Homo sapiens) (Q12809 whole entry, looked up): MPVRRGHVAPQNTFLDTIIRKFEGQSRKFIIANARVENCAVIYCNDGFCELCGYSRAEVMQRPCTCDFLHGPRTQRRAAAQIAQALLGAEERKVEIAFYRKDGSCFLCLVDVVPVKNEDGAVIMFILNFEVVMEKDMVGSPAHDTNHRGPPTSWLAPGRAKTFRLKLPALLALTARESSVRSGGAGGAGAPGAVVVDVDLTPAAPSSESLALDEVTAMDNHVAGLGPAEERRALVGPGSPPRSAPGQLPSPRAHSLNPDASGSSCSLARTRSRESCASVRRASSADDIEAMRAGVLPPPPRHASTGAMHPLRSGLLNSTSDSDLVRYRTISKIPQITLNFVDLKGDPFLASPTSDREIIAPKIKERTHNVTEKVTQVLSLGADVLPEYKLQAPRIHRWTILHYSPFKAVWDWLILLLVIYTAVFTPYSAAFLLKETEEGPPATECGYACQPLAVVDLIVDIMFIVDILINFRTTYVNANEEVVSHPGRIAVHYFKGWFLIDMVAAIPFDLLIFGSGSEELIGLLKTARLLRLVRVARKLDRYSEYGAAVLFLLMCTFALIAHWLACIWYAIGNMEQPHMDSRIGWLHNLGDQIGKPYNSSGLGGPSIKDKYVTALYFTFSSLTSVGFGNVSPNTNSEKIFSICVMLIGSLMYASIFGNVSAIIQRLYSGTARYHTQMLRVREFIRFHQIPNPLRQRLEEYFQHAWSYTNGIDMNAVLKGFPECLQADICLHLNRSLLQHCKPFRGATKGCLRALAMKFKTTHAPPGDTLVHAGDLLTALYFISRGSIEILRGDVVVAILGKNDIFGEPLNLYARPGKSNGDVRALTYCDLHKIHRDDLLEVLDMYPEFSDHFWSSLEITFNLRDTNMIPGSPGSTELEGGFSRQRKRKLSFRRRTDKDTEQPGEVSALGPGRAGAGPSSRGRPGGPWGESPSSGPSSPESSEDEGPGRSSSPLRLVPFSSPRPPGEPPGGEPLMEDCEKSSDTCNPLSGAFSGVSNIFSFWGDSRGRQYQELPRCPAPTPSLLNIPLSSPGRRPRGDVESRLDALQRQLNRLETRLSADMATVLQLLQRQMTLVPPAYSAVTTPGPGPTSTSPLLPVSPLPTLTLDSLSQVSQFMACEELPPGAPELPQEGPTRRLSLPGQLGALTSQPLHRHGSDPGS
Chain of Cytochrome P450 1A2 (Homo sapiens) (P05177 whole entry, looked up): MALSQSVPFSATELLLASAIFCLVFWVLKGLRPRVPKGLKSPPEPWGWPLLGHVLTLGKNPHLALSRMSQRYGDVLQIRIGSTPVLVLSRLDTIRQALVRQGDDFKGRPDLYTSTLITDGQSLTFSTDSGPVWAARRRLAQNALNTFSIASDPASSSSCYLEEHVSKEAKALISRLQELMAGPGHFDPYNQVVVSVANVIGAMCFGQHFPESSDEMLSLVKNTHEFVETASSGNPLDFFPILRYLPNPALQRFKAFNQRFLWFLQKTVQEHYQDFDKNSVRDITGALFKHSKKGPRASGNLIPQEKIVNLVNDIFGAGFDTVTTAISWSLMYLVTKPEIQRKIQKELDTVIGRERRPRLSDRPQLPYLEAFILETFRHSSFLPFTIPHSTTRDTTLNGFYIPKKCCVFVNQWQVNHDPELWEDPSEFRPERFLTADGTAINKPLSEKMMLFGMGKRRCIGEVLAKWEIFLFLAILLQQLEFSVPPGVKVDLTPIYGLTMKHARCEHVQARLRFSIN
Chain of Cytochrome P450 2D6 (Homo sapiens) (P10635 whole entry, looked up): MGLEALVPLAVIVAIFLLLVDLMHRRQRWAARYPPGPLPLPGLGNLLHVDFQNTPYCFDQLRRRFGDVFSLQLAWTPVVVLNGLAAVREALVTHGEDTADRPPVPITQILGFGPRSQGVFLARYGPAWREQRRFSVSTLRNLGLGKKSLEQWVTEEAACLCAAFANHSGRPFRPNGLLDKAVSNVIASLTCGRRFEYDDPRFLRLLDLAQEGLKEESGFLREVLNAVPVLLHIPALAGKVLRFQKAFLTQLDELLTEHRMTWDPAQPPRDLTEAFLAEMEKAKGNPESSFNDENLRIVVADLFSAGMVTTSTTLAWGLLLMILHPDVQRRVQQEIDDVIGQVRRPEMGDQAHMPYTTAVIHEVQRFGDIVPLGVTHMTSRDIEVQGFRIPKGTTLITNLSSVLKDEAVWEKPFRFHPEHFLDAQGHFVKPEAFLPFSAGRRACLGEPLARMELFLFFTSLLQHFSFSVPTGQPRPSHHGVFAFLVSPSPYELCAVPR
Chain of Nuclear receptor subfamily 1 group I member 2 (Homo sapiens) (O75469 whole entry, looked up): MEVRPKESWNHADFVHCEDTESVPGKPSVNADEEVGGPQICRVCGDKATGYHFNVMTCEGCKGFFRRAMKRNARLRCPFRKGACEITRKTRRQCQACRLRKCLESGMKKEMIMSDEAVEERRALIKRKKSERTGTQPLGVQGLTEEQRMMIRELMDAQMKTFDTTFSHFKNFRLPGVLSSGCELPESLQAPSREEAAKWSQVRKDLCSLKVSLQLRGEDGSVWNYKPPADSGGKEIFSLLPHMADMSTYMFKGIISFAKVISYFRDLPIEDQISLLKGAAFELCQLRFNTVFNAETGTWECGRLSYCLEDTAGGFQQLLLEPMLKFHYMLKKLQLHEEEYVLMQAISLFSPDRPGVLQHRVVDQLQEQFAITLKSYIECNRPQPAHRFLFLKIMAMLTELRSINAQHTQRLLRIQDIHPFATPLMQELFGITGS
Chain of Cytochrome P450 3A4 (Homo sapiens) (P08684 whole entry, looked up): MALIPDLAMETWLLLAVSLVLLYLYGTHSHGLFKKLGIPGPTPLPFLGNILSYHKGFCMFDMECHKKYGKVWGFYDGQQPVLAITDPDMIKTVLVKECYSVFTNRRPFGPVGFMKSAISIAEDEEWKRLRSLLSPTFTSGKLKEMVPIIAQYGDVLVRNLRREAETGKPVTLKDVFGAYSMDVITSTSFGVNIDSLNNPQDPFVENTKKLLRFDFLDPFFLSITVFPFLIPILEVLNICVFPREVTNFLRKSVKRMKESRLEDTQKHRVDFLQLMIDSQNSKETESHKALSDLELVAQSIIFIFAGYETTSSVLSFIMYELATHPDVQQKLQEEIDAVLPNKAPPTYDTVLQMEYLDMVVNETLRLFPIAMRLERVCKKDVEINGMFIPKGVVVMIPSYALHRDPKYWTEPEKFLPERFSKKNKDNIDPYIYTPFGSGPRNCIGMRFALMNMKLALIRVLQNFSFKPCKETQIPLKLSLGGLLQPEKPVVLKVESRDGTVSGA
Chain of Nuclear receptor subfamily 1 group I member 2 (Rattus norvegicus) (Q9R1A7 whole entry, looked up): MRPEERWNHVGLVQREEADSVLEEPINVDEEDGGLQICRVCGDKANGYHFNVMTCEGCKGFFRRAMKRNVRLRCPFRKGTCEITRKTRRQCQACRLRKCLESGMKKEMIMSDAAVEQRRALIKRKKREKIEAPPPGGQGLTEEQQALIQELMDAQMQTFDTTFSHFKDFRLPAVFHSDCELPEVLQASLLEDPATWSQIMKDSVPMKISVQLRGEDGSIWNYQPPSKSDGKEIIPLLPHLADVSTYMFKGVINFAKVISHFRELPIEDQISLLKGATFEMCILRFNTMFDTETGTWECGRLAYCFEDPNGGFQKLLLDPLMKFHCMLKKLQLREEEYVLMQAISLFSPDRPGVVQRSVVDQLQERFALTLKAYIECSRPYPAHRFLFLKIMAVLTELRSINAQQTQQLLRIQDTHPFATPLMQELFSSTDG

COc1cc(NCc2ccc3nc(N)nc(N)c3c2C)cc(OC)c1OC
active: Potency [2] 26.6 µM | Potency [4] 26.6 µM | Potency [9] 13.8 µM | Potency [10] 9.77 µM | Potency [11] 15.5 µM | Potency [12] 7.76 µM
inactive: Potency [1] | outcome [3] | Potency [5] | max activation [6] -10.1% | Potency [7] | Potency [8] | Potency [13]

CCCCCCC(O)CCCCCCCCCCC(=O)OC (stereo not drawn)
inactive: Potency [1] | Potency [2] | outcome [3] | Potency [4] | Potency [5] | Potency [9] | Potency [10] | Potency [13]
active: Potency [11] 35.6 µM

CCN(CC)CCOC(=O)C(c1ccccc1)c1ccccc1
active: Potency [9] 2.75 µM | Potency [10] 21.9 µM | Potency [12] 15.5 µM | Potency [13] 2.68 µM
inactive: Potency [1] | Potency [2] | outcome [3] | Potency [4] | Potency [5] | max activation [6] 0.131% | Potency [7] | Potency [8] | Potency [14]

Nc1c(Cl)cc(Cl)cc1[N+](=O)[O-]
active: Potency [12] 5.64 µM
inactive: Potency [1] | Potency [2] | outcome [3] | Potency [4] | Potency [5] | Potency [9] | Potency [11] | Potency [13] | Potency [14]

CCCOC(=O)c1c(Cl)c(Cl)c(Cl)c(Cl)c1C(=O)OCCC
active: Potency [5] 17.2 µM | Potency [10] 7.1 µM | Potency [11] 17.8 µM | Potency [12] 2.24 µM
inactive: Potency [15] | Potency [4] | Potency [9] | Potency [13] | Potency [14]

CCO[Si](C)(CCCOCC1CO1)OCC (stereo not drawn)
inactive: Potency [1] | Potency [2] | outcome [3] | Potency [4] | Potency [5] | Potency [9] | Potency [10] | Potency [13]
active: Potency [14] 39.9 µM

C[C@@H]1C[C@H]2[C@@H]3CCC4=CC(=O)C=C[C@]4(C)[C@@]3(F)[C@@H](O)C[C@]2(C)[C@@]1(O)C(=O)COP(=O)(O)O
inactive: Potency [1] | Potency [2] | outcome [3] | Potency [4] | Potency [5] | Potency [9] | Potency [10] | Potency [11] | Potency [12] | Potency [13] | Potency [14]

CN1CCCN(C(c2ccccc2)c2ccc(Cl)cc2)CC1 (stereo not drawn)
active: Potency [15] 13.3 µM | Potency [2] 26.6 µM | Potency [9] 0.49 µM | Potency [13] 1.9 µM
inactive: outcome [3] | Potency [5] | Potency [10] | Potency [11] | Potency [12]

CC1CCCO1 (stereo not drawn)
inactive: Potency [15] | Potency [2] | outcome [3] | Potency [4] | Potency [9] | Potency [10] | Potency [11] | Potency [13] | Potency [14]

CCN(Cc1cccc(S(=O)(=O)O)c1)c1ccc(C(=C2C=CC(=[N+](CC)Cc3cccc(S(=O)(=O)O)c3)C=C2)c2ccccc2S(=O)(=O)[O-])cc1
inactive: Potency [1] | outcome [3] | Potency [5] | Potency [13]
active: Potency [2] 17.3 µM | Potency [4] 17.3 µM | Potency [9] 17.9 µM | Potency [10] 17.9 µM | Potency [11] 11.3 µM | Potency [12] 17.9 µM

C/C(C=O)=C\c1ccccc1
inactive: Potency [1] | Potency [2] | outcome [3] | Potency [4] | Potency [9] | Potency [10] | Potency [11] | Potency [12] | Potency [13] | Potency [14]
active: Potency [5] 30 µM

CC(C)COC(=O)c1ccc(O)cc1
active: Potency [5] 3.06 µM | Potency [10] 3.17 µM | Potency [11] 25.2 µM | Potency [12] 2.82 µM
inactive: Potency [15] | outcome [3] | Potency [4] | Potency [13] | Potency [14]

CCC(CO)(CO)[N+](=O)[O-]
inactive: Potency [1] | Potency [2] | outcome [3] | Potency [4] | Potency [5] | Potency [9] | Potency [10] | Potency [11] | Potency [12] | Potency [13] | Potency [14]

CS(=O)(=O)c1ccc([C@@H](C[C@H]2CCC(=O)C2)C(=O)Nc2cnccn2)cc1Cl
inactive: Potency [1] | Potency [2] | outcome [3] | Potency [4] | Potency [5]

N[C@@H](Cc1cc(I)c(O)c(I)c1)C(=O)O
inactive: Potency [1] | outcome [3] | Potency [4] | Potency [5] | Potency [9] | Potency [10] | Potency [13] | Potency [14]
active: Potency [2] 23.7 µM | Potency [11] 38.9 µM

O=C(O)c1cccc(C[C@@H]2COc3ccc(OCc4nc5cc(F)ccc5s4)cc3[C@@H]2O)c1
inactive: Potency [1] | Potency [2] | outcome [3] | Potency [4] | Potency [5] | Potency [9] | Potency [10] | Potency [13] | Potency [14]
active: Potency [11] 40 µM

COC(CC(C)CCCC(C)(C)O)OC (stereo not drawn)
active: Potency [10] 35.6 µM
inactive: Potency [15] | Potency [2] | outcome [3] | Potency [5] | Potency [13] | Potency [14]

Oc1cccc2[nH]ccc12
inactive: Potency [1] | Potency [2] | outcome [3] | Potency [4] | Potency [5] | Potency [10] | Potency [12] | Potency [13] | Potency [14]
active: Potency [9] 15.5 µM | Potency [11] 15.5 µM

CCN(CC)c1ccc(C(=C2C=CC(=[N+](CC)CC)C=C2)c2ccc(S(=O)(=O)O)cc2S(=O)(=O)[O-])cc1
inactive: outcome [3] | Potency [5] | Potency [13]
active: Potency [15] 15.4 µM | Potency [2] 15.4 µM | Potency [9] 20 µM | Potency [10] 17.8 µM | Potency [11] 14.2 µM | Potency [12] 10 µM | Potency [14] 8.94 µM

CC1=CC[C@@]23C[C@@H]1C(C)(C)[C@@H]2CC[C@H]3C
inactive: Potency [15] | Potency [2] | outcome [3] | Potency [4] | Potency [5] | Potency [9] | Potency [13]
active: Potency [14] 79.6 µM

CCCCCCCCCCCCCCN(C)C
inactive: activity change, negative = cytotoxicity [15] 0.682% [at 19 µM] | activity change, negative = cytotoxicity [2] 2.75% [at 19 µM] | caspase-3/7 activation [3] -1.58% [at 19 µM] | activity change, negative = cytotoxicity [4] -7.71% [at 19 µM] | activation [5] 8.78% [at 19 µM] | activity change, negative = inhibition [9] -19.3% [at 23.6 µM] | activity change, negative = inhibition [11] -16.9% [at 23.6 µM] | activity change, negative = inhibition [13] -0.651% [at 15.8 µM] | activity change, negative = inhibition [14] -11.1% [at 23.6 µM]
